# Shiga toxin inh = A qHTS for Small Molecule Inhibitors of Shiga Toxin. Vero cells, Shiga toxin protein synthesis inhibition reporter. inhibition, % at 38.7 µM. 290,000 tested, 9.2% active. AID 2315, 2010; in the data active = inhibition mostly above about 28%, no sharp cut-off; inactive = mostly below about 43%; also: 0% is about no effect
# NS1 inh = qHTS Assay for Inhibitors of Influenza NS1 Protein Function; Potency, µM (highest dose often 46.1 µM), for inactives: at the highest dose activity, positive = more growth; 270,000 tested, 0.4% active; also: potency is read from the fitted curve at half-maximal effect; actives are rising curves; nearly all actives have a fitted effect of over 50% in size
#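 OD600 was taken as the measure of yeast growth restored by compound in an NS1-expressing S. cerevisiae strain. Cells had been washed out of glucose medium and diluted 1:100 into galactose -URA medium, pH 6.0.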
# SARS PLP yeast = qHTS of Yeast-based Assay for SARS-CoV PLP; 330,000 tested, 0.19% active; AID 485353, 2010; S. cerevisiae expressing SARS-CoV PLpro, growth rescue; Potency, µM (top dose mostly 32.9 µM), for inactives: at the top dose activity, positive = growth rescue, actives largely listed as activators; also: potency is read from the fitted curve at half-maximal effect; 0% is about no effect; nearly all actives have a fitted effect of over 55% in size
# CHX counter = Cycloheximide Counterscreen for Small Molecule Inhibitors of Shiga Toxin; 300,000 tested, 12% active; cell reporter, cycloheximide protein synthesis inhibition counterscreen; max response, %; in the data active = max response mostly above about 13%, no sharp cut-off; inactive = mostly below about 14%; also: read at 38.3 µM for the half of the compounds with a filed dose; 0% is about no effect
# Starred values were filed as active, the others as inactive; u = inconclusive; x = no result shown; ! = a repeat was not active. An excerpt weighted towards active compounds, which were near 12% of everything screened. Unless noted, calls follow the shape of the full dose curve.
SMILES,Shiga toxin inh,NS1 inh,SARS PLP yeast,CHX counter
Cc1cc(C)cc(N(CC(=O)N2CCCC2)S(C)(=O)=O)c1,-2,-3%,-6%,-3
O=C(N/N=C/C1CC2C=CC1C2)c1ccccc1O (stereo not drawn),68*,-3%,0%,40*
Oc1cccc(-c2nc3ccccc3s2)c1,43*,-53%,-11%,24*
COC(=O)c1ccc(COC(=O)c2ccc(SC)cc2OC)cc1,45*,-11%,19%,21*
CC(=O)N/C(=N\c1nc(C)cc(C)n1)Nc1ccc2ccccc2c1,125*,13%,1%,40*
Cc1ccc(NC2=C(NC(=O)c3ccccc3)C(=O)c3ccccc3C2=O)cc1Cl,0,-33%,-48%,2
Cc1onc(-c2ccccc2)c1C(=O)Oc1cccnc1,-9,-4%,2%,1
CCOC(=O)[C@H]1[C@H]2COc3cc(OC)ccc3[C@@H]2N2C(=O)c3cc(OC)c(OC)cc3NC(=O)[C@@]12C,x,x,1%,x
CCC(CC)c1nnc(NC(=O)c2cc(-c3ccccc3)nc3ccccc23)s1,10,10%,13%,1
O=C(NCc1ccco1)C1CCN(c2nnc(-n3cccc3)s2)CC1,16,-17%,23%,16*
CC1CCN(C(=O)CSc2nnc(-c3cccs3)o2)CC1,63*,8%,-1%,45*
O=C(N/N=C/c1ccncc1)c1cccc(NC(=O)c2ccc(Cl)cc2)c1,20,5%,-16%,11
CN(C)S(=O)(=O)Oc1ccsc1C(=O)Nc1ccccc1Cl,14,-10%,-9%,-2
Cc1ccc(CNc2nc3ccccc3n3nnnc23)cc1,-46,6%,-1%,23
O=[N+]([O-])c1cccc(/C=N/N=C\c2ccccc2)c1,56*,6%,-4%,36*
COc1ccccc1OCCCC(=O)Nc1ccc(N2CCOCC2)cc1,10,x,1%,13*
O=C1CCCc2c1cc(-c1ccccc1)n2-c1ccc(O)cc1,4,16%,23%,-2
COc1cc(C(=O)OCCCN2CCOCC2)ccc1O,16,4%,1%,17*
Cc1cc(OC(=O)c2c(F)cc(F)cc2F)nc(C)n1,-6,x,2%,-5
O=C(Nc1ccc([N+](=O)[O-])cn1)C1CC2CCC1C2 (stereo not drawn),17*,-17%,7%,13
O=C(CSc1cccc(C(F)(F)F)c1)Nc1cc(S(=O)(=O)N2CCCC2)ccc1Cl,13,16%,18%,-5
CCc1ccc(C(=O)Nc2cc3c(cc2Cl)OCCCO3)cc1,84*,8%,-4%,60*
COc1cccc(/C=C/C(=O)c2c(O)cc(C)oc2=O)c1O,97,-92%,7%,23
CCSc1nnc(NC(=O)c2cnccn2)s1,-3,-39%,-1%,-1
CCOC(=O)Nc1sc2c(c1C#N)CCCC2,74*,-17%,-10%,31*
SMILES,Shiga toxin inh,NS1 inh,SARS PLP yeast,CHX counter
CN1C(=O)c2ccc(C(=O)Nc3ccc4c(c3)OCO4)cc2C1=O,38,11%,0%,24*
CC1CN(C(=O)c2ccc(N3CCCCC3)c([N+](=O)[O-])c2)CC(C)O1 (stereo not drawn),1,-6%,-6%,-4
CN(C)CCCN(C(=O)CCSc1ccccc1)c1nc2cc3c(cc2s1)OCO3,-4,x,-6%,3
CC(=O)Nc1cccc(C(=O)OCc2ccccc2)c1,74*,-59%,-34%,27*
COc1ccccc1C/C(N)=N/OC(=O)c1ccc(C)c([N+](=O)[O-])c1,5,-175%,-32%,-4
CCOC(=O)C1=C(N)OC2=C(C(=O)CC(C)(C)C2)C1c1ccc(C)s1 (stereo not drawn),89*,x,-7%,26*
COCCN(C(=O)COC(=O)CCc1c[nH]c2ccccc12)c1c(N)n(Cc2ccccc2)c(=O)[nH]c1=O,x,x,1%,x
N=C1/C(=C\c2ccc(OC(=O)c3ccc(F)cc3)cc2)C(=O)N=C2SC(N3CCCC3)=NN12,11,-40%,-3%,15
Cc1[nH]c2ccccc2c1C(=O)NS(=O)(=O)Nc1ccc(F)cc1,-11,x,3%,-1
COc1ccc(OC)cc1,x,x,4%,x
CCCCn1nnc(NC(=O)c2ccc([N+](=O)[O-])cc2Cl)n1,26,9%,0%,14
O=C(Nc1ccc(Cl)cc1)/C(=C/c1cccc(O)c1)c1nc2ccccc2s1,154*,8%,-10%,95*
Cc1onc(-c2ccccc2)c1C(=O)N1CCc2ccccc21,-18,-32%,2%,5
COc1cccc(CNC(=O)Cc2ccc(NC(=O)C3=C(C)OCCS3)cc2)c1,41*,-2%,3%,29*
NS(=O)(=O)c1ccc(CCNC(=O)C(=O)c2c[nH]c3ccccc23)cc1,3,12%,2%,-3
CSc1ccccc1OCc1cc(C(=O)N(C)Cc2ccncn2)no1,105*,0%,2%,49*
CCN(CC(=O)NCc1cccs1)S(=O)(=O)c1cc(NC(C)=O)ccc1OC,x,x,4%,x
CCOCCCN(C(=O)CCC(=O)Nc1cc(C)on1)C(C(=O)NC(C)(C)C)c1ccccc1Cl (stereo not drawn),-9,4%,3%,-1
O=C(NC(=S)NCc1ccccc1)C1CC1,1,6%,1%,-2
COC(=O)c1cc(CNC(=O)c2ccc(N3CCCC3)c([N+](=O)[O-])c2)ccc1OC,-14,5%,-3%,-3
O=C(CSc1nnnn1-c1ccc2c(c1)OCCO2)OC1CCCCC1,102*,-12%,5%,34*
CCOC(=O)c1ccc2c(c1)NCc1cccc(OC)c1O2,99*,-34%,-5%,53*
O=C(Nc1nccs1)c1c(O)c2c([nH]c1=O)CCCC2,25,3%,-1%,13*
Cn1c(=O)c2ncn(CC(=O)Nc3ccc4oc(-c5cccc6ccccc56)nc4c3)c2n(C)c1=O,x,6%,x,x
CC(=O)c1cccc(NS(=O)(=O)N2CCCCC2)c1,-1,0%,-11%,-2
SMILES,Shiga toxin inh,NS1 inh,SARS PLP yeast,CHX counter
c1ccc(SCc2cc(-c3ccccc3)no2)cc1,82*,-2%,0%,39*
CC(=O)Oc1c(Cl)c(N2CCOCC2)c(OC(C)=O)c2ccccc12,-18,-1%,-9%,-3
CCN(CC)S(=O)(=O)c1ccc(N2CCOCC2)c(NC(=O)c2ccc(N3CCCC3=O)cc2)c1,x,x,0%,x
CN(C)CCCN(C(=O)COc1ccccc1)c1nc2cc3c(cc2s1)OCCO3,18,-20%,-2%,24*
N/C(Cc1ccc(Cl)cc1)=N\OC(=O)c1cccc2ccccc12,37,-196%,-58%,23*
O=C(OCCc1ccccc1)c1cc(O)c(O)c(O)c1,x,x,-10%,x

# High-throughput results (PubChem)
